Source: PubChem BioAssay (Tox21)
Records with an inconclusive call do not appear. Calls of active or inactive are those of the source. Unless noted, the call rests on the fitted dose curve; in most records, active means well fitted cell-killing curve with a large enough effect in the repeat runs (not every such curve was filed as active); inconclusive means weak or mixed curves, or effect the other way; inactive means no such curve, though single readings can be large or run the other way.

target: Bile acid receptor (Homo sapiens) (UniProt Q96RI1); assay: qHTS assay to identify small molecule agonists of the farnesoid-X-receptor (FXR) signaling pathway (AID 743220; active means well fitted activation curve with a large enough effect in the signal ratio in the repeat runs, not every such curve was filed as active; the % refers to the signal ratio; further: potency means the concentration at half of the fitted maximal effect); details: HEK293T FXR-UAS-bla, beta-lactamase FRET ratio, 16 h; series mostly up to 62.6 µM; activation: at the top concentration
Sequence (Q96RI1 whole entry, looked up): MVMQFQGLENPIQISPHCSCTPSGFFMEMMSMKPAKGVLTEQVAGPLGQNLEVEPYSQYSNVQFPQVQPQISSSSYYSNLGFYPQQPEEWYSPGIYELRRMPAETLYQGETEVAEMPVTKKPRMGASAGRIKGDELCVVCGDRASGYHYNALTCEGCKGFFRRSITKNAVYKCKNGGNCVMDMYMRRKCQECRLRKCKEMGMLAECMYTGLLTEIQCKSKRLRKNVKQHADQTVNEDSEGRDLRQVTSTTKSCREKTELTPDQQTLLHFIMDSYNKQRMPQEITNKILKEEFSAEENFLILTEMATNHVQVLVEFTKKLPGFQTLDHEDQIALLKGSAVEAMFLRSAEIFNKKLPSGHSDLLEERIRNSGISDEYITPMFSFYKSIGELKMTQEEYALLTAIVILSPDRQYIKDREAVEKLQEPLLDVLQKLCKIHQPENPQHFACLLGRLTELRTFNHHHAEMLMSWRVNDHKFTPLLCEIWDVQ
How it was run: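 Beta-lactamase reporter under UAS control in GeneBLAzer FXR HEK 293T cells (5000/well) measured with LiveBLAzer FRET substrate after 2 h at room temperature. Compound exposure lasted 16 h at 37C.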
On the % scale 0 is the no-effect control and ±100 the full control effect.

| SMILES | activation | Potency |
| --- | --- | --- |
| O[C@@H]([C@H](O)[C@H](O)CBr)[C@H](O)CBr | -0.7% (inactive) | – |
| CCCCCCCC | 0.246% (inactive) | – |
| Cl[Si](Cl)(c1ccccc1)c1ccccc1 | 5.79% [at 81.1 µM] (inactive) | – |
| OCC(F)(F)F | -0.206% [at 81.1 µM] (inactive) | – |
| CCOC(=O)c1ccc(C2CCC(NC[C@H](O)COc3ccc(O)c(NS(C)(=O)=O)c3)CC2)cc1 (stereo partly specified) | -7.11% (inactive) | – |
| Cc1ccc(C)cc1 | -3.34% (inactive) | – |
| CCCNCCC | -2.25% [at 81.1 µM] (inactive) | – |
| O=C(Oc1ccccc1)Oc1ccccc1 | 0.403% (inactive) | – |
| O=c1c(O)c(-c2ccc(O)cc2O)oc2cc(O)cc(O)c12 | -0.749% (inactive) | – |
| CC(CO)Oc1ccccc1 (stereo unspecified) | 0.123% [at 81.1 µM] (inactive) | – |
| CN(C)[C@@H](CCOc1cccc2ccccc12)c1ccccc1 | 0.508% (inactive) | – |
| FC(F)(F)c1cccc(Cl)c1 | -0.482% (inactive) | – |
| CCCC[P+](C)(CCCC)CCCC | 2.91% [at 81.1 µM] (inactive) | – |
| C#CC1(O)CC[C@H]2[C@@H]3CCC4=CCCC[C@@H]4[C@H]3CC[C@@]21C (stereo partly specified) | -1.05% (inactive) | – |
| O=S(=O)(O)c1ccc(Nc2nc(Nc3ccc(/C=C/c4ccc(Nc5nc(Nc6ccc(S(=O)(=O)O)cc6)nc(N(CCO)CCO)n5)cc4S(=O)(=O)O)c(S(=O)(=O)O)c3)nc(N(CCO)CCO)n2)cc1 | – | 33.1 µM (active) |

test system: not listed separately; assay: qHTS assay to identify small molecule antagonists of the farnesoid-X-receptor (FXR) signaling pathway - cell viability counter screen (AID 743221); details: FXR-bla HEK293T viability, CellTiter-Glo luminescence, 16 h; series mostly up to 62.6 µM; activity change, negative = cytotoxicity: at the top concentration; further: nearly all actives have a fitted effect of over 50% in size
How it was run: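 Cytotoxicity counter screen run in the FXR-bla reporter wells: HEK 293T cells exposed to compound with 50 uM (final) chenodeoxycholic acid for 16 h, 37 C, then viability measured by CellTiter-Glo luminescence after 30 min, room temperature.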

| SMILES | activity change, negative = cytotoxicity |
| --- | --- |
| COc1ccc(NC(=O)CC(C)=O)cc1 | 21.9% (inactive) |
| Cc1cccc(C)c1NC(=O)c1ccc(N)cc1 | 1.77% (inactive) |
| O[C@@H]([C@H](O)[C@H](O)CBr)[C@H](O)CBr | 7.69% (inactive) |
| CCCCCCCC | 11.7% (inactive) |
| Cl[Si](Cl)(c1ccccc1)c1ccccc1 | 8.87% [at 81.1 µM] (inactive) |
| OCC(F)(F)F | 8.03% [at 81.1 µM] (inactive) |
| C=CCCC(=O)/C=C/C1C(C)=CCCC1(C)C (stereo unspecified) | 11.9% (inactive) |
| C[C@H]1NCc2cc(-c3ccc4c(=O)c(C(=O)O)cn(C5CC5)c4c3OC(F)F)ccc21 | 2.59% [at 29.1 µM] (inactive) |
| CCCNCCC | 5.84% [at 81.1 µM] (inactive) |
| Oc1cc(Cl)cc(Cl)c1Cl | -22.8% [at 81.1 µM] (inactive) |
| Nc1ccc(NCCO)c([N+](=O)[O-])c1 | 0.738% (inactive) |
| Clc1sc(Cl)c(Cl)c1Cl | 5.41% (inactive) |
| O=c1c(O)c(-c2ccc(O)cc2O)oc2cc(O)cc(O)c12 | -10.3% (inactive) |
| COc1cc2nc(N3CCN(C(=O)c4ccco4)CC3)nc(N)c2cc1OC | 15.3% [at 29.1 µM] (inactive) |
| CC(CO)Oc1ccccc1 (stereo unspecified) | -9.5% [at 81.1 µM] (inactive) |
| COc1cc(C)ccc1O | -7.29% (inactive) |
| CN(C)[C@@H](CCOc1cccc2ccccc12)c1ccccc1 | -17.3% (inactive) |
| CC(=O)Oc1cc2c(s1)CCN(C(C(=O)C1CC1)c1ccccc1F)C2 (stereo unspecified) | -0.631% (inactive) |
| FC(F)(F)c1cccc(Cl)c1 | 10.1% (inactive) |
| CCCC[P+](C)(CCCC)CCCC | -27.1% [at 81.1 µM] (inactive) |
| CC(C)(C)CC(C)(C)c1ccc(Nc2ccc(C(C)(C)CC(C)(C)C)cc2)cc1 | 1.78% [at 5.95 µM] (inactive) |
| C=CC(C)(CCC=C(C)C)OC=O (stereo unspecified) | -2.07% (inactive) |
| CCCCCCCCCCOC(=O)c1ccccc1C(=O)OCCCCCCCC | -23.2% (inactive) |
| CCCCCCCC/C=C\CCCCCCCCN | 5.68% (inactive) |
| OC/C=C/CO | 3.14% (inactive) |
| Cc1c(F)c(N2CCNC(C)C2)cc2c1c(=O)c(C(=O)O)cn2C1CC1 (stereo unspecified) | 4.23% (inactive) |
